In ChEMBL document CHEMBL3988442, “University of Dundee, Small-Polar-MMV Screening Library” (2021):
Among all 48,000 compounds or so, about 13,000 (27%) showed an effect of 50% or more. This is one part of the list.

Each molecule was assayed on Wolbachia pipientis (assay: Anti-Wolbachia Cell-Based Screen). Settings: 5 µM.
Format: functional
Set-up: scale not given: in the data most compounds retested in dose-response had high values

Structure (SMILES) | Percent Effect
CC(C)=CCC1(CO)CCCN(Cc2cnc(N3CCOCC3)nc2)C1 (configuration not stated) | -21.22%
CCc1cc(NCCNC(=O)c2cccnc2)n2nc(C)c(C)c2n1 | 18.31%
Cc1nc(C)n(C2CCCN(C(=O)COc3cccc(C#N)c3)C2)n1 (configuration not stated) | 83.98%
CCCc1cc(NCc2ccc(CO)cc2)n2nccc2n1 | -5.904%
O=C1NCC2(CCCN(Cc3ccc(Cl)s3)C2)Oc2ccccc21 (configuration not stated) | 7.994%
Cn1cnnc1C1CCCN(C(=O)NCCNc2ccccn2)C1 (configuration not stated) | 14.43%
CCOC(=O)CCC(=O)N1CCC(Oc2ncccc2Cl)CC1 | 1.106%
Cc1nccc(CN2CC[C@H](Oc3cccc(F)c3)[C@@](C)(O)C2)n1 | -4.258%
CN(CCN1CCCCCC1)C(=O)c1c(O)cccc1O | -5.64%
Cc1ccc(C)c(S(=O)(=O)CCNC2CCc3ncnn3C2)c1 (configuration not stated) | 114%
CCC(Nc1ccc(Oc2ccccc2OC)cc1)C(N)=O (configuration not stated) | 11.69%
COc1c(CNCc2cccc(Cn3ccnc3)c2)c(C)nn1C | -8.562%
CNc1nc(C(=O)N2C[C@H]3CC[C@@H]2CN(C2CCOCC2)C3)cs1 | -0.4329%
CN(C)S(=O)(=O)NCC1(c2ccccc2Br)CC1 | -6.253%
CO[C@H]1C[C@@H](O)C12CCN(C(=O)CCSCc1ccc(F)cc1)CC2 | 11.02%
COc1ncccc1C(=O)N1CC[C@H]2C[C@@H](C)O[C@@H]2C1 | 13.58%
CCN(CC)CCn1c(NC(=O)c2scnc2C)nc2ccccc21 | 105.9%
COCCC(=O)N1CCn2cc(CN3CCN(C)CC3)nc2C1.O=C(O)C(F)(F)F.O=C(O)C(F)(F)F | -0.4638%
CCn1nccc1CN(C)c1[nH]cnc2nc(C)nc1-2 | 80.56%
CC(O)CCN(C)c1nc2ccccc2c(=O)[nH]1 (configuration not stated) | 20.77%
CCS(=O)(=O)N1CCCn2nnc(Cn3cccc3)c2C1 | 97.66%
O=C(O)C(F)(F)F.O=C(c1ccncc1F)N1CCc2ncnc(C3CC3)c2CC1 | 13.05%

Structure (SMILES) | Percent Effect
CN(C)S(=O)(=O)c1ccc(-c2nc(C#N)c(NC3CCCCC3)o2)o1 | 126.8%
CN(Cc1ccco1)C(=O)NC(Cn1ccnc1)C(C)(C)C (configuration not stated) | -3.966%
CCOc1cc(/C=C/c2ncc(C(=O)O)s2)cc(Br)c1OC | 120.5%
N#Cc1cccc(CN2Cc3nccn3CC(COCC3CC3)C2)c1.O=C(O)C(F)(F)F (configuration not stated) | 104.1%
Cc1ncsc1CN1C[C@@H](OCC(=O)N(C)C)[C@H]2OCCC[C@H]21.O=C(O)C(F)(F)F | -4.628%
O=C(c1ccoc1)N1C[C@@H]2CN(c3ncccn3)C[C@@H]2C1 | -12.12%
CCN(Cc1ccc2c(c1)OCO2)C(=O)c1ccc(=O)n(C)c1 | -0.5548%
Cc1cc(C(=O)NCc2ccc(F)cc2)c2c(C3CCNC3)noc2n1 (configuration not stated) | 105.3%
CN(Cc1nnc(C2CC2)n1C)C1CCN(CCc2ccncc2)C1 (configuration not stated) | -12.03%
O=C(O)c1csc(S(=O)(=O)N2CCCc3cc(OC(F)F)ccc32)c1 | -5.134%
Cc1ccoc1C(=O)N1CC(C(=O)NCC2CC2)C2(CCOCC2)C1 (configuration not stated) | -3.998%
Nc1nccc(N2CCCC(CO)(CCOc3ccccc3)C2)n1 (configuration not stated) | -20.36%
CC(c1ccc(-c2cnc(N)nc2)cc1)N1CCOCC1 (configuration not stated) | 42.28%
COc1ccnc(N2CCC3(CCCN(CC4CC4)C3=O)C2)n1 (configuration not stated) | -5.296%
COC(=O)C(c1ccccc1)N(C)C(=O)c1ccnc(C)n1 (configuration not stated) | 100.7%
CN1CCN(Cc2noc(CCc3nc(-c4ccccc4)no3)n2)CC1 | 3.84%
CS(=O)(=O)NCC(=O)NC1CCc2nccn2C1 (configuration not stated) | 17.97%
CC(C)c1cnc(CN2CCCC(c3ccn[nH]3)C2)o1 (configuration not stated) | -28.34%
CC(=O)NC[C@]1(O)CCN(C(=O)c2ccc3c(c2)OCO3)C[C@H]1O | 124.1%
O=C(CC1CCCO1)NCCc1ccc(Br)cc1F (configuration not stated) | 2.724%
O=S1(=O)CCCN(Cc2ccccc2OCC(F)(F)F)CC1 | 7.623%
CC(C)n1cnc2c1C(C(=O)N1CCOCC1)N(CC1CC1)CC2.O=C(O)C(F)(F)F (configuration not stated) | -10.07%

Structure (SMILES) | Percent Effect
CC(=O)Nc1ccsc1C(=O)Nc1cnc2n1CCCC2 | 1.629%
CCC[C@H]1CN(Cc2nccn2C)C[C@@H]1NC(=O)C1(COC)CCC1 | -15.87%
CC(C)(C)C(Cn1ccnc1)NC(=O)NCc1ccco1 (configuration not stated) | 10.62%
Cc1nc(CN2CCCC(CCc3ccc(F)cc3F)C2)c[nH]1 (configuration not stated) | 10.82%
Cc1nc(C)c(Cc2nc(C3CC3)n[nH]2)c(=O)[nH]1 | -38.01%
COCCO[C@H]1CCN(Cc2cccnc2)[C@H]1Cc1cccnc1.O=C(O)C(F)(F)F.O=C(O)C(F)(F)F.O=C(O)C(F)(F)F | 107.4%
OCc1csc(N2C[C@@H](CN3CCCCCC3)[C@@H](CO)C2)n1 | 103.7%
COc1cc2cc(C)c(SCCN3CCCC3)nc2cc1OC.Cl | 167.2%
CNC(C(=O)OC)c1cc(F)ccc1F.Cl (configuration not stated) | 100.3%
CC1NC(=O)COC12CCN(C(=O)Cc1ccsc1)CC2 (configuration not stated) | -21.8%
CN(Cc1cncs1)C1CCN(C(=O)OC(C)(C)C)CC1 | 3.797%
Cn1cccc1C(=O)NCc1cn2c(n1)CN(Cc1ccccn1)CC2.O=C(O)C(F)(F)F.O=C(O)C(F)(F)F | -5.455%
Cc1ccc(CN2C[C@H]3C(=O)N(CC4CC4)C[C@@]3(C(=O)O)C2)c(F)c1F | 26.68%
CC(=O)N1CCN(Cc2coc(-c3cccc(F)c3)n2)CC1 | 97.72%
Cn1cccc1C(=O)N1CCCC2(CCCN2S(C)(=O)=O)C1 (configuration not stated) | 2.477%
COc1ccc(C[C@H]2CN(C3CCOCC3)CC[C@H]2OCC2CC2)cc1.O=C(O)C(F)(F)F | -41.15%
O=C(NC[C@]1(O)CN(Cc2ccccc2F)C[C@H]1O)c1ccccn1 | -4.429%
COc1ccc(-c2n[nH]c(C)c2CC(=O)NCC2CCOCC2)cc1 | 94.98%
Cc1ccc(C(=O)N2C[C@@H](N3CCN(C)CC3)[C@H]3OCCC[C@H]32)cn1 | 115.4%
CNS(=O)(=O)c1cccc(C(C)NCc2ccc(F)c(F)c2)c1 (configuration not stated) | 18.96%
Cc1cc(N2CCC(NC(=O)CCc3ccco3)CC2)nc(C)n1 | 7.107%
Cc1ccc([C@@H]2CN(C(=O)CCc3ccco3)C[C@H]2N(C)C)cc1 | -4.926%

Structure (SMILES) | Percent Effect
CCn1ncc2c1C(COC)CN(Cc1ccsc1)C2 (configuration not stated) | -10.45%
CCOCC(=O)N1CCc2c(ncnc2N2CCOCC2)C1 | -19.06%
Cc1cnc(CN2CCC(N(C)Cc3nnc(C4CC4)n3C)C2)cn1 (configuration not stated) | -1.467%
CN(Cc1ccccc1)C(=O)c1nc(S(C)(=O)=O)n2ccccc12 | -0.6664%
Cc1[nH]c(-c2ccccc2)nc1C(=O)N1CCc2[nH]cnc2C1C(=O)O (configuration not stated) | -27.35%
Cc1cnccc1CN(C)C(=O)c1ccc(Cn2cnnn2)cc1 | -17.07%
NC(=O)c1cnc(-c2ccccc2)nc1CCNC(=O)CN1CCCC1 | 124.4%
COCc1cnc2n1CCN(Cc1cccnc1)C2C.O=C(O)C(F)(F)F.O=C(O)C(F)(F)F (configuration not stated) | -12.59%
COCCN(C)CCN1CC2(CCN(C3CCCCC3)CC2)OC1=O | 5.41%
CC1CN(Cc2ccccc2)CCCN1CCS(C)(=O)=O (configuration not stated) | -9.711%
CCCC(=O)N1CCCC(c2cc3cccnc3c(O)n2)C1 (configuration not stated) | 167%
CCN(C)S(=O)(=O)N1CCCC(CO)(CC=C(C)C)C1 (configuration not stated) | -20.38%
COc1c(CNCCNC(=O)c2ccc(C)cc2)c(C)nn1C | -13.57%
COc1ccccc1CC1CCCN(C(=O)c2n[nH]c3c2CCC3)C1 (configuration not stated) | -10.41%
COc1ccc(CN)c(OC(F)F)c1.Cl | -5.611%
COc1ccc(C(=O)N2C[C@H]3CC[C@@H]2CN(C)C3)cc1Cl | -11.94%
Cc1ccc(C(=O)N2CCc3ncnc(C)c3CC2)o1 | -4.866%
CCOc1ccc2cc(C(=O)N3CCn4c(CC)nnc4C3)[nH]c2c1 | 104.5%
CN(Cc1ccncc1)C1CC2(CCN(c3ncc(F)cn3)CC2)C1.O=C(O)C(F)(F)F.O=C(O)C(F)(F)F | -2.894%
Cc1occc1C(=O)NCC1OCCc2cn(C)nc21.O=C(O)C(F)(F)F (configuration not stated) | 115.2%
O=C(Nc1ccccc1)c1ccc(NCc2ccncc2)nn1 | -22.46%
NC(=O)N1CCCN(C2CCCCc3ccccc32)CC1 (configuration not stated) | -4.011%

Structure (SMILES) | Percent Effect
CC(=O)c1cc(C(=O)N2CCC(CC(C)C)C2)c(=O)[nH]c1C (configuration not stated) | 6.103%
Cc1cc(N2CCC3(CCC(=O)N(CC4CC4)C3)CC2)ncn1 | 3.21%
Cc1nnc([C@H]2C[C@H]3OCC[C@H]3N(S(=O)(=O)N(C)C)C2)o1 | -11.67%
Cc1ccc2c(c1)c(CNC(C)Cn1ccnc1)nn2C (configuration not stated) | 4.186%
O=C1OCCN1CCCN1CCCC1c1ccc(O)cc1 (configuration not stated) | -23.79%
CCc1nc(C2CCCN2C(=O)Cc2cccs2)no1 (configuration not stated) | 95.79%
COc1ccc(N2CCC(N3CCOC(C(F)(F)F)C3)CC2)cc1 (configuration not stated) | 26.01%
N#CCCN(CCN1CCOCC1)Cc1ccc(F)c(Br)c1 | 132.9%
Cc1ccc(C(=O)NCCNCC2CNc3ccnn3C2)cc1F (configuration not stated) | -3.46%
CC(=O)NCCNC(=O)NCCc1c(C)cc(C)cc1C | -0.992%
CCc1nc(C2CCCN2C(=O)CCc2cccs2)no1 (configuration not stated) | -2.964%
O=C(CN1CCCC1c1nc(Cc2ccc(F)cc2)no1)NC1CC1 (configuration not stated) | 6.491%
CN(C)Cc1cnc(C2CCN(C(=O)c3ccc(F)cc3)C2)[nH]1 (configuration not stated) | 127.5%
CCN1CC(C(=O)N2CC(Oc3ccccc3Cl)C2)CC1=O (configuration not stated) | -26.5%
Cc1ccc(-c2cc(C(F)(F)F)nc(N3CCOCC3)n2)s1 | 100.5%
COc1ccc(C(=O)N2CC(=O)N(CC3CC3)CC(O)C2)cc1 (configuration not stated) | 115.7%
Cc1c(C(=O)N(C)C)cccc1N(C)S(C)(=O)=O | 107%
Cc1ccc(-n2nnc(CC(=O)N3CCOCC3)c2C)cc1 | -5.261%
OC(CNc1nc(C2CCCC2)nc2c1CCNCC2)C(F)(F)F (configuration not stated) | -10.56%
